Test [1] can be described thus: qHTS assay to identify small molecule antagonists of the thyroid receptor (TR) signaling pathway - cell viability counter screen (AID 743064). Further: nearly all actives have a fitted effect of over 50% in size. In a few lines: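 In rat pituitary GH3.TRE-Luc reporter cells co-exposed to compound and 1 nM T3 for 23.5 h, cytotoxicity was assessed with CellTiter-Fluor in the same wells, read by fluorescence.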
A general note: qHTS replaces the single test concentration by a dilution series.

A short description of test [2]: qHTS assay to identify small molecule antagonists of the thyroid receptor (TR) signaling pathway (AID 743065). Further: series mostly up to about 70 µM; nearly all actives have a fitted effect of over 55% in size. Summed up: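 Antagonism measured as loss of luciferase signal in GH3 cells stably carrying a TRE-luciferase reporter, co-treated with compound and T3 (1 nM final) for 23.5 h at 37 C. Viability was read in the same well by CellTiter-Fluor.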
In test [3] the test system is thyroid hormone receptor (rat, GH3 cells). In words: qHTS assay to identify small molecule agonists of the thyroid receptor (TR) signaling pathway (AID 743066; calls by dose curve).
Test [4] concerns the target Estrogen receptor (Homo sapiens) (UniProt P03372). As to the kind of experiment: qHTS assay to identify small molecule antagonists of the estrogen receptor alpha (ER-alpha) signaling pathway (AID 743069; active means well fitted curve in the direction sought with a large enough effect in the signal ratio in the repeat runs, not every such curve was filed as active; the % refers to the signal ratio). In a few lines:
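Antagonist mode: compounds in DMSO were co-added with 17beta-estradiol to ER-alpha-bla HEK293 cells (2% charcoal-stripped serum) and left 18 h at 37C. Reporter inhibition was measured as FRET fluorescence after 2 h LiveBLAzer substrate at room temperature.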

Test [5] in a line: qHTS assay to identify small molecule antagonists of the estrogen receptor alpha (ER-alpha) signaling pathway - cell viability counter screen (AID 743074; calls by dose curve;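 further: HEK293 cells carrying ER-alpha-UAS-bla reporter stimulated with 17beta-estradiol; nearly all actives have a fitted effect of over 45% in size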).
Test [6] has as its target Estrogen receptor (Homo sapiens) (UniProt P03372). As to the kind of experiment: qHTS assay to identify small molecule agonists of the estrogen receptor alpha (ER-alpha) signaling pathway (AID 743075; calls by dose curve;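 further: HEK293 GripTite cells with ER-alpha and UAS-driven beta-lactamase reporter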).
Test [7] has the same target. As to the kind of experiment: qHTS assay to identify small molecule agonists of the estrogen receptor alpha (ER-alpha) signaling pathway using the BG1 cell line (AID 743079). Further: nearly all actives have a fitted effect of over 20% in size. Further: potency means the concentration at half of the fitted maximal effect.
Test [8] in a line: qHTS assay to identify small molecule antagonists of the estrogen receptor alpha (ER-alpha) signaling pathway using the BG1 cell line (AID 743080; calls by dose curve;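 further: BG1 cells stimulated with 17beta-estradiol alongside compound; series mostly up to about 70 µM; nearly all actives have a fitted effect of over 25% in size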). In a few lines:
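BG1Luc4E2, endogenous ER-alpha, 4xERE-luc; 5 d charcoal-stripped FBS, phenol red free; 24 h plating; cpd + 17beta-estradiol 21.5 h, 37 C/5% CO2; CellTiter-Fluor viability 30 min, then ONE-Glo luciferase 30 min RT.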

A short description of test [9]: qHTS assay to identify small molecule antagonists of the estrogen receptor alpha (ER-alpha) signaling pathway using the BG1 cell line - cell viability counter screen (AID 743081).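 Further: compound given together with 17beta-estradiol as the ER stimulus; series mostly up to about 70 µM; nearly all actives have a fitted effect of over 45% in size.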
The next test deals with Aromatase (Homo sapiens) (UniProt P11511). In words: qHTS assay to identify aromatase inhibitors (AID 743083). Further: series mostly up to about 70 µM; nearly all actives have a fitted effect of over 55% in size.
A short description of test [10]: qHTS assay to identify aromatase inhibitors - cell viability counter screen (AID 743084).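 Further: cells stimulated with testosterone during compound exposure; nearly all actives have a fitted effect of over 55% in size.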
In test [11] the target is Aryl hydrocarbon receptor (Homo sapiens) (UniProt P35869). In words: qHTS assay to identify small molecule that activate the aryl hydrocarbon receptor (AhR) signaling pathway (AID 743085). Further: nearly all actives have a fitted effect of over 15% in size. Further: potency means the concentration at half of the fitted maximal effect.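 On activation: HG2L7.5c1 human HepG2 liver cells with stably integrated DRE-driven firefly reporter; series mostly up to about 70 µM.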 Summed up:
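AhR agonist activity is inferred from enhanced light output of a DRE-controlled firefly luciferase reporter in HepG2 cells, measured with ONE-Glo following 24 h treatment at 37C.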

Test [12] is described as follows: qHTS assay to identify small molecule that activate the aryl hydrocarbon receptor (AhR) signaling pathway - cell viability counter screen (AID 743086). Further: series mostly up to about 70 µM; nearly all actives have a fitted effect of over 45% in size. Summed up: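 Cytotoxicity counter screen: CellTiter-Fluor signal (30 min, 37 C) in 4000 HepG2 cells/well carrying the DRE-luciferase reporter, following 24 h compound exposure at 37 C.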
Test [13] addresses Peroxisome proliferator-activated receptor gamma (Homo sapiens) (UniProt P37231). As to the kind of experiment: qHTS assay to identify small molecule agonists of the peroxisome proliferator-activated receptor gamma (PPARg) signaling pathway (AID 743094; active means well fitted activation curve with a large enough effect in the signal ratio in the repeat runs, not every such curve was filed as active; the % refers to the signal ratio). In a few lines: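 Cell-based bla reporter, HEK293H background, PPARg-driven UAS. Pre-incubation 5 h, 37C, 5% CO2. Compound 17 h, 37C. Substrate 1 h RT; fluorescence.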

Test [14] shares this target. As to the kind of experiment: qHTS assay to identify small molecule antagonists of the peroxisome proliferator-activated receptor gamma (PPARg) signaling pathway (AID 743191; calls by dose curve; further: series mostly up to about 63 µM; nearly all actives have a fitted effect of over 30% in size). In a few lines: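 Beta-lactamase reporter under UAS control in HEK293H PPARg-bla cells; compound treatment 17 h at 37C. Read-out: fluorescence intensity after 1 h room-temperature incubation with LiveBLAzer B/G FRET substrate.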

The nature of test [15]: qHTS assay for small molecule agonists of the antioxidant response element (ARE) signaling pathway (AID 743202; active means well fitted activation curve with a large enough effect in the signal ratio in the repeat runs, not every such curve was filed as active; the % refers to the signal ratio). Summed up: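 After 16 hours of compound treatment at 37 C, HepG2 cells with a stably integrated ARE-driven beta-lactamase reporter were loaded 2 hours at room temperature with LiveBLAzer B/G FRET substrate and fluorescence intensity measured.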
Test [16] in a line: qHTS assay for small molecule agonists of the antioxidant response element (ARE) signaling pathway - cell viability counter screen (AID 743203; calls by dose curve; further: nearly all actives have a fitted effect of over 55% in size). Summed up: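 Measured in the same wells as the beta-lactamase ARE reporter, this read-out is CellTiter-Glo luminescence from HepG2 ARE-bla cells given compounds for 16 hrs.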
Test [17] is described as follows: qHTS assay for small molecule activators of the heat shock response signaling pathway - cell viability counter screen (AID 743209). Further: nearly all actives have a fitted effect of over 50% in size. In a few lines:
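Same-well multiplex: after 2.5 h room-temperature incubation with LiveBLAzer B/G substrate and fluorescence reading, CellTiter-Glo reagent was added to HSE-bla HeLa cells that had received compound for 5 h at 37 C; luminescence read after 30 min.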

A short description of test [18]: qHTS assay for small molecule activators of the heat shock response signaling pathway (AID 743210; active means well fitted activation curve with a large enough effect in the signal ratio in the repeat runs, with a control signal flat, not every such curve was filed as active; the % refers to the signal ratio; further: series mostly up to about 63 µM). Summed up:
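Compound exposure lasted 5 h at 37 C in HeLa cells carrying a heat-shock-element-driven beta-lactamase reporter. Read-out: fluorescence intensity after 2.5 h room-temperature loading with LiveBLAzer B/G FRET substrate.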

Test [19] in a line: qHTS assay to identify small molecule antagonists of the peroxisome proliferator-activated receptor gamma (PPARg) signaling pathway - cell viability counter screen (AID 743194). Further: nearly all actives have a fitted effect of over 55% in size. In a few lines: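 Viability was measured as CellTiter-Glo luminescence in GeneBLAzer PPARg UAS-bla HEK293H cells. These cells had been exposed 17 h at 37 C to compounds together with rosiglitazone at 50 nM final, with the beta-lactamase readout taken in the same wells.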

SMILES strings stand for the structures. “And” between values parts separate entries of the source, which are not always exact repeats. Equal values may be shown once. Records with an inconclusive call do not appear. Some compounds were tested as several samples or in several runs, with calls that do not always agree. The source made the active and inactive calls. Unless noted, the call rests on the fitted dose curve; in most records, active means well fitted curve in the direction sought with a large enough effect in the repeat runs; inconclusive means weak or mixed curves; inactive means no such curve, though single readings can be large; an effect the other way counts as inactive or inconclusive.

Sequence of Aromatase (Homo sapiens) (P11511 whole entry, looked up): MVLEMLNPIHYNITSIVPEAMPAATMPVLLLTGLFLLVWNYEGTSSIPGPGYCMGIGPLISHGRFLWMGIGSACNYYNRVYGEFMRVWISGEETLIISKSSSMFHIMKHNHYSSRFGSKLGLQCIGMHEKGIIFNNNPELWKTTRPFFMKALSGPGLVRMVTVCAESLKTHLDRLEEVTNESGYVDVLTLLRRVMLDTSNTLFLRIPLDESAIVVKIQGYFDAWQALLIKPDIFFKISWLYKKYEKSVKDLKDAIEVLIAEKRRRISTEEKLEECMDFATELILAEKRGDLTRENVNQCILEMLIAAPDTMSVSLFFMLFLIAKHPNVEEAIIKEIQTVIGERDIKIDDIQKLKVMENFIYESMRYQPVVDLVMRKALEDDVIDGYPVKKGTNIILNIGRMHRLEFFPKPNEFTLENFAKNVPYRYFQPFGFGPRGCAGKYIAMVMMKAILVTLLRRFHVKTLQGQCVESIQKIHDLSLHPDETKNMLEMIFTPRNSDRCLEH
Sequence of Aryl hydrocarbon receptor (Homo sapiens) (P35869 whole entry, looked up): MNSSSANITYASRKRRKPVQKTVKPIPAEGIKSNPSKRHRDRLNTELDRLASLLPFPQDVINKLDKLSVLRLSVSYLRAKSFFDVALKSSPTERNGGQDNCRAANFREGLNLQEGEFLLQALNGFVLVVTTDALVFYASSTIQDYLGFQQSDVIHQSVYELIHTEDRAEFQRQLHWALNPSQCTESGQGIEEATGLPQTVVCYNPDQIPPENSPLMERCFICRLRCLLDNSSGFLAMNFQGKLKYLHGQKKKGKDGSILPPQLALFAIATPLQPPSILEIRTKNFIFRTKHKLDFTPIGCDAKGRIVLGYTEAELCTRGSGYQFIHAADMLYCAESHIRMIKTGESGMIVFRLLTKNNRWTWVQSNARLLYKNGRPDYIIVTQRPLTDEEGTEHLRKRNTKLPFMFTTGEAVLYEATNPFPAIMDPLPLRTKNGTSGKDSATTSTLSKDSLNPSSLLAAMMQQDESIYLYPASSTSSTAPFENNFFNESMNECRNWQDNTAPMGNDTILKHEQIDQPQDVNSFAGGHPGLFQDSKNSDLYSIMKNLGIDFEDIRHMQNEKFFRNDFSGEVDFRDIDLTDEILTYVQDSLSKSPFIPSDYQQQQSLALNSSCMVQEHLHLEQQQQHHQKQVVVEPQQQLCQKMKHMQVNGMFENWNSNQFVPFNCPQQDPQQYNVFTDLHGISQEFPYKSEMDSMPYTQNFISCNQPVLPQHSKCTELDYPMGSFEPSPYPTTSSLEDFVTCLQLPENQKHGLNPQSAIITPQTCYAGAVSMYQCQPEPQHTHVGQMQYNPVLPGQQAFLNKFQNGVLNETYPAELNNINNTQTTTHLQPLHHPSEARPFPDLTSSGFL
Sequence of Peroxisome proliferator-activated receptor gamma (Homo sapiens) (P37231 whole entry, looked up): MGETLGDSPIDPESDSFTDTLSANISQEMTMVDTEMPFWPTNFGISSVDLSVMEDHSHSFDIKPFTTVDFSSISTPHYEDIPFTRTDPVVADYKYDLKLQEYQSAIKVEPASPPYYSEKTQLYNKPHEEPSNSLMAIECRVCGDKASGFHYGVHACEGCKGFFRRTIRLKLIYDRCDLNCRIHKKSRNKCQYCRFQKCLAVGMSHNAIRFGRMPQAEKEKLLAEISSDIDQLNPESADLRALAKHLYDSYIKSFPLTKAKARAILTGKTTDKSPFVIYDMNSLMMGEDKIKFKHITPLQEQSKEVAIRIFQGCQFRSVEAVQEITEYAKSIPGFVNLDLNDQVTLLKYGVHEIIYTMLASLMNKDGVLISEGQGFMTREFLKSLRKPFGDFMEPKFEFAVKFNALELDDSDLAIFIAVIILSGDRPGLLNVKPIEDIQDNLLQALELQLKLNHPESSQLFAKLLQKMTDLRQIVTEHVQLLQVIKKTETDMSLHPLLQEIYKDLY
Sequence of Estrogen receptor (Homo sapiens) (P03372 whole entry, looked up): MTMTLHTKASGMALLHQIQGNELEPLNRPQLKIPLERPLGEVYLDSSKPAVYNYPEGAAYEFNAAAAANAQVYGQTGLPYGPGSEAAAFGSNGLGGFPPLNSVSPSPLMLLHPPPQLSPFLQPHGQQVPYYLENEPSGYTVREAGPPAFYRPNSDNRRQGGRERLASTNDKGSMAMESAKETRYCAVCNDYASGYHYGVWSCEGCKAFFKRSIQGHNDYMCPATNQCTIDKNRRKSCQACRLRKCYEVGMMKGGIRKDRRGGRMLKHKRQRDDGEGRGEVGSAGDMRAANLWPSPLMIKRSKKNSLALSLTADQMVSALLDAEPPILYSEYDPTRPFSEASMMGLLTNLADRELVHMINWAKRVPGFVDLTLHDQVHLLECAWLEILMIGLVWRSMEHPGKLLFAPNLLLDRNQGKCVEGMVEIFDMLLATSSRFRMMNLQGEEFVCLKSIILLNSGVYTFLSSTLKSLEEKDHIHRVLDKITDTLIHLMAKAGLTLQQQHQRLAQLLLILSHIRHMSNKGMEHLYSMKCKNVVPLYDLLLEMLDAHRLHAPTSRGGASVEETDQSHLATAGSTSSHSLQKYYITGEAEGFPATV

With `O=C(O)CC(C(=O)O)C(CC(=O)O)C(=O)O` (centres undefined), the Potency entry in [1], in [2], in test [3], in test [4], in [6] and in test [7] was “inactive” throughout. In addition, the Potency entry (in [8]; in [9]; in the test with Aromatase (Homo sapiens); in [10]; in test [11]; in test [15]) was “inactive” each time. In addition, in test [18], the Potency entry is “inactive”. The compound was classed as inactive in test [5], in test [12], in test [13], in test [14], in test [16] and in test [17].
Turning to `CCCCCCCCCCCCS`, the Potency result in test [1], in test [2], in test [3], in test [4], in test [6] and in test [7] was “inactive” each time. The Potency result (in [8]; in test [9]; with Aromatase (Homo sapiens); in test [10]; in test [11]; in [15]) was “inactive” throughout. In addition, the Potency result in [18] was “inactive”. The call in test [5], in [12], in test [13], in [14], in test [16] and in test [17] was inactive.
`C/C=C1/CC2C=CC1C2` (centres undefined): the Potency result in test [1], in [2], in test [3], in test [4], in test [6] and in test [7] was “inactive” each time. The Potency result (in test [8]; in test [9]; with Aromatase (Homo sapiens); in test [10]; in [11]; in test [15]) was “inactive” throughout. In test [18], the Potency entry was “inactive”. The outcome in [5], in test [12], in test [13], in [16] and in [17] was inactive.
For the compound `O=S1(=O)CC=CC1`, the Potency entry in [1], in test [2], in test [3], in [4], in test [6] and in [7] was “inactive” each time. Moreover, the Potency entry (in test [8]; in [9]; in the test with Aromatase (Homo sapiens); in test [10]; in test [11]; in test [15]) was “inactive” each time. Also, in test [18], the Potency result was “inactive”. Further, the call in test [5], in test [12], in test [13], in test [14], in test [16] and in test [17] was inactive.
Turning to `CCCCCCCCCCCCCCO`, the Potency result in test [1], in test [2], in [3], in test [4], in test [6] and in test [7] was “inactive” in each case. The Potency entry (in test [8]; in [9]; with Aromatase (Homo sapiens); in test [10]; in test [11]; in [15]) was “inactive” in each case. The Potency entry in test [18] was “inactive”. In addition, the compound was called inactive in test [5], in test [12], in test [13], in [14], in test [19] and in [16]. For the same compound, the result in test [17] was inactive.
For `c1c[nH]cn1`, the Potency result in test [1], in [2], in [3], in test [4], in test [6] and in [7] was “inactive” throughout. Moreover, the Potency result (in test [8]; in test [9]; with Aromatase (Homo sapiens); in test [10]; in test [11]; in test [18]) was “inactive” in each case. The call in test [5], in test [12], in test [13], in [14] and in [16] was inactive.
With `O=[N+]([O-])c1ccc(/C=C/c2ccc([N+](=O)[O-])cc2S(=O)(=O)O)c(S(=O)(=O)O)c1`, the Potency result in [1], in test [2], in test [3], in test [4], in [6] and in test [7] was “inactive” throughout. Further, the Potency entry (in [8]; in [9]; with Aromatase (Homo sapiens); in test [10]; in test [11]; in test [15]) was “inactive” in each case. Moreover, the Potency entry in test [18] was “inactive”. Moreover, the compound was classed as inactive in [5], in [12], in [13], in [19] and in test [16].
Take `Cc1ccc(N(C)C)cc1`: the Potency result in test [1], in test [2], in test [3], in test [4], in [6] and in [8] was “inactive” throughout. The Potency result (in test [9]; with Aromatase (Homo sapiens); in test [10]; in test [15]) was “inactive” throughout. Also, the call in test [5], in [12], in test [13], in [14], in test [19] and in test [16] was inactive. In addition, the result in [17] was inactive. In addition, the Potency was 61.1 µM (active) in test [7]; “inactive and 68.6 µM (active)” in [11].

The values above are taken from PubChem BioAssay (Tox21).
